SMILES strings stand for the structures. The panel holds about 79,000 compounds, 15% with a hit somewhere; the sample as a whole holds those more often. Values without a mark were called inactive. Active and inactive are the calls of the source. Rule as the data show it: active = growth inhibition above about 70%; inactive = the rest.

The values that follow come from PubChem BioAssay (NCI).

Assay [1] in a line: NCI Yeast Anticancer Drug Screen. Data for the rad50 strain (AID 155).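 Also: 0% = growth of vehicle-only cultures of the same strain.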 To be noted: S. cerevisiae rad50 strain growth inhibition; at 50.0 µM; active compounds read high. An outline of the steps: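 A DNA repair-deficient yeast mutant serves as the test organism; compound-induced growth inhibition is calculated against vehicle-treated cells.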
Assay [2] is described as follows: NCI Yeast Anticancer Drug Screen. Data for the mec2-1 strain (AID 157). To be noted: S. cerevisiae mec2-1 strain, at 50.0 µM, active compounds read high. An outline of the steps:
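Strain: mec2-1 (DNA repair/cell cycle alteration). Compound exposure, then growth measured; inhibition expressed relative to vehicle.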

The nature of assay [3]: NCI Yeast Anticancer Drug Screen. Data for the sgs1 mgt1 strain (AID 161).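 Also: 0% = growth of cultures given vehicle only.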 To be noted: S. cerevisiae sgs1 mgt1 strain, at 50.0 µM, active compounds read high. An outline of the steps: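 Genetically altered yeast, compound exposure, growth inhibition relative to vehicle.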
Assay [4] can be described thus: NCI Yeast Anticancer Drug Screen. Data for the cln2 rad14 strain (AID 165).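 Also: 0% = growth equal to vehicle treated cultures.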 The conditions noted are these: S. cerevisiae cln2 rad14 strain, at 50.0 µM, active compounds read high. An outline of the steps: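 Compounds are applied to the cln2 rad14 yeast strain, and growth is then compared with that of vehicle-treated cultures to give inhibition.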
Assay [5] in a line: NCI Yeast Anticancer Drug Screen. Data for the bub3 strain (AID 167). The conditions noted are these: S. cerevisiae bub3 mutant strain, at 50.0 µM, active compounds read high. A digest of the protocol:
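Inhibition values come from growth of compound-treated mutant yeast normalised to vehicle-treated controls.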

Assay [6] in a line: NCI Yeast Anticancer Drug Screen. Data for the mlh1 rad18 strain (AID 175). The conditions noted are these: S. cerevisiae mlh1 rad18 strain growth inhibition; at 50.0 µM; active compounds read high. An outline of the steps:
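Read-out is yeast growth inhibition, calculated against vehicle-only controls. The compound was applied to a strain engineered with DNA damage repair alterations.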

Turning to `Cc1ncc(CO)c(Cc2ccc(N(C)C)cc2)c1O`, the growth inhibition is 3.15% in assay [1]; -2.25% in assay [2]; -5.9% in assay [3]; -2.25% in assay [4]; -58.8% in assay [5]; 1.8% in assay [6].
With `O=C(O)c1ccccc1Cc1c[nH]c2ccccc12`, the growth inhibition in assay [1] is -37.3%; in assay [2] it was 4.95%; in assay [3] it was -0.8%; in assay [4] it was -15.3%; in assay [5] it was 41.3%; in assay [6] it was -5.05%.
As to `NC(CCC(N)C(=O)c1ccccc1)C(=O)c1ccccc1` (configuration not stated), the growth inhibition was -12.2% in assay [1]; -7.75% in assay [2]; 4.35% in assay [3]; 6.8% in assay [4]; -8.8% in assay [5]; 11.7% in assay [6].
For `C=CCNC(=S)/N=C/C(C(=O)Nc1ccccc1OC)=C(\C)O`, the growth inhibition in assay [1] is -17.4%; in assay [2] it was -19.2%; in assay [3] it was -27.3%; in assay [4], -9.85%; in assay [5], -34.5%; in assay [6], -16.3%.
Regarding `CN(c1ccccc1)c1cc2c(cc1[N+](=O)[O-])no[n+]2[O-]`, the growth inhibition in assay [1] is 97.8% (active); in assay [2] it was 98.7% (active); in assay [3] it was 98.3% (active); in assay [4] it was 98% (active); in assay [5], 98.2% (active); in assay [6], 98.8% (active).
`[Cl][Pt+2][Cl].[NH-]c1cccc(C(F)(F)F)c1.[NH-]c1cccc(C(F)(F)F)c1`: the growth inhibition is 2.1% in assay [1]; 12.2% in assay [2]; -6.35% in assay [3]; 7.05% in assay [4]; -22.8% in assay [5]; -11.9% in assay [6].
Regarding `Nc1cccc(N)n1`, the growth inhibition in assay [1] was 7.65%; in assay [2], -12.2%; in assay [3], -15.8%; in assay [4], 5.7%; in assay [5] it was -0.7%; in assay [6] it was -14.6%.
Take `Cc1cc(C)c(/C=N/NC(=O)NN)c(C)c1`: the growth inhibition in assay [1] was -16.7%; in assay [2], -7.15%; in assay [3], -12.2%; in assay [4], -2.1%; in assay [5] it was 2.8%; in assay [6], -4.6%.
As to `CC(C)/C(Cl)=N\OC(=O)Nc1ccc(C#N)cc1`, the growth inhibition was -22.4% in assay [1]; 52% in assay [2]; 51.2% in assay [3]; 11% in assay [4]; 60.1% in assay [5]; 41% in assay [6].
For the compound `CC(O)CNc1ncnc2ccccc12` (configuration not stated), the growth inhibition in assay [1] was -13.5%; in assay [2], -12.2%; in assay [3], -3.15%; in assay [4] it was -5.1%; in assay [5] it was 9.15%; in assay [6], 4.05%.
Take `CC(=O)N(C)c1ccc(NC(=O)/C=C/c2ccccc2)cc1`: the growth inhibition in assay [1] is 0.15%; in assay [2] it was 4.25%; in assay [3] it was 15.7%; in assay [4], -9.85%; in assay [5], 28.1%; in assay [6] it was 17.1%.
Consider `C[Si](C)(CCCNCCN)O[Si](C)(C)CCCNCCN`, for which the growth inhibition in assay [1] is -7.3%; in assay [2] it was -24.1%; in assay [3], 5.65%; in assay [4] it was -2.1%; in assay [5], 9.2%; in assay [6], 9.95%.
In the case of `O=c1[nH]c2cc(Cl)ccc2nc1/C=C(\O)c1cccc(O)c1`, the growth inhibition in assay [1] was -3.45%; in assay [2] it was -5.05%; in assay [3], -8.45%; in assay [4], -4.35%; in assay [5], -4.45%; in assay [6], 10.2%.
In the case of `O=C(Cn1c(C(=O)c2ccccc2)nc2ccccc21)c1ccccc1`, the growth inhibition in assay [1] is -39.2%; in assay [2], -16.6%; in assay [3] it was -32.8%; in assay [4] it was -8.95%; in assay [5], -16.4%; in assay [6] it was -18%.
As to `Cn1c(=S)sc2ccc(S(=O)(=O)C(F)F)cc21`, the growth inhibition is 23.7% in assay [1]; 20.9% in assay [2]; 4.7% in assay [3]; 12.8% in assay [4]; 22.6% in assay [5]; 25.1% in assay [6].
Take `CCCCN(CCCC)CCC(O)c1cc(-c2ccc(Cl)c(Cl)c2)nc2c(Cl)cc(Cl)cc12` (configuration not stated): the growth inhibition in assay [1] is 96.4% (active); in assay [2] it was 95.5% (active); in assay [3], 6.85%; in assay [4], 97.2% (active); in assay [5], 90.3% (active); in assay [6], 74.8% (active).
Take `Cc1ccc(F)c([N+](=O)[O-])c1`: the growth inhibition is -3.55% in assay [1]; 7.1% in assay [2]; -10.5% in assay [3]; 0% in assay [4]; -9.65% in assay [5]; -6.5% in assay [6].
Take `CCc1ccccc1NC(=O)CCc1nc(=S)[nH][nH]1`: the growth inhibition is -24.8% in assay [1]; 9.6% in assay [2]; 2.9% in assay [3]; 32.4% in assay [4]; 20.1% in assay [5]; 6.15% in assay [6].
As for `NC(CCS(N)(=O)=O)C(=O)O` (configuration not stated), the growth inhibition in assay [1] was -9.45%; in assay [2], -5.3%; in assay [3], -1.85%; in assay [4], -2.7%; in assay [5], 5.5%; in assay [6], -10.9%.
`COC(=O)C1CC[N-]CC1.COC(=O)C1CC[N-]CC1.[Cl][Pt+2][Cl]`: the growth inhibition was -0.15% in assay [1]; 6.9% in assay [2]; -6.8% in assay [3]; -24.4% in assay [4]; -4.15% in assay [5]; 21.2% in assay [6].
As for `O=[N+]([O-])c1sc2ccccc2c1Br`, the growth inhibition in assay [1] is 98% (active); in assay [2] it was 98.7% (active); in assay [3], 98.8% (active); in assay [4] it was 99% (active); in assay [5], 99.1% (active); in assay [6] it was 98.7% (active).
As for `Cc1cccc2c1C1C(CC2=O)C(=O)c2ccccc2C1C` (configuration not stated), the growth inhibition in assay [1] is 7%; in assay [2], -17.8%; in assay [3], 3.5%; in assay [4], 8.9%; in assay [5], 11.6%; in assay [6], 11.5%.
Regarding `CCc1n[nH]c(=O)n1/N=C/c1ccc(C)cc1`, the growth inhibition is -0.2% in assay [1]; -3.3% in assay [2]; -4.85% in assay [3]; -0.3% in assay [4]; 3.8% in assay [5]; -2.25% in assay [6].
In the case of `COc1cc(OC)c(NC(N)=O)cc1Cl`, the growth inhibition in assay [1] was 2.3%; in assay [2], -35%; in assay [3] it was 3.55%; in assay [4] it was 9.75%; in assay [5] it was 5.75%; in assay [6] it was -15.8%.
As for `COc1ccc(N2C(=O)OC3(CCN(Cc4ccccc4)CC3)C2=O)cc1`, the growth inhibition in assay [1] is -1.55%; in assay [2], 13.2%; in assay [3] it was 7.7%; in assay [4], 8.25%; in assay [5], 8%; in assay [6], 16.4%.
For the compound `COc1ccc(OCC(=O)N2CCCCC2)cc1`, the growth inhibition in assay [1] was -2.95%; in assay [2], -11.6%; in assay [3], 0%; in assay [4], -40.2%; in assay [5] it was 13.2%; in assay [6] it was -1.65%.
With `COC(=O)NN=C1C(C)(C)C(=O)C1(C)C`, the growth inhibition in assay [1] was -20.7%; in assay [2] it was -21.8%; in assay [3], -25.4%; in assay [4], 6.05%; in assay [5] it was -29.4%; in assay [6], -20.1%.
In the case of `Cc1cccc(/C=N/NC(=S)NCCc2ccccn2)n1`, the growth inhibition in assay [1] is -17.4%; in assay [2], -33.8%; in assay [3], 14.2%; in assay [4], 0.8%; in assay [5] it was 9.55%; in assay [6] it was -2.85%.
On to `Cc1cc(=O)c2c(Br)ccc(Br)c2[nH]1`, for which the growth inhibition in assay [1] is 3.5%; in assay [2], -16.1%; in assay [3], -1.1%; in assay [4], 3.4%; in assay [5], 7.3%; in assay [6] it was -13.8%.
As to `CNC(=O)N(c1ccccc1)C1CCCCC1`, the growth inhibition is 15.8% in assay [1]; 13.8% in assay [2]; -2.5% in assay [3]; -65.5% in assay [4]; 9.8% in assay [5]; 1.15% in assay [6].
`N#CCC(=O)NCc1ccncc1`: the growth inhibition in assay [1] was -13.8%; in assay [2] it was -50.4%; in assay [3] it was -24.7%; in assay [4], 7.85%; in assay [5] it was -41%; in assay [6] it was -13.1%.
Regarding `Cc1ccc2ncccc2c1`, the growth inhibition in assay [1] is -2.75%; in assay [2], -18.1%; in assay [3] it was 1.8%; in assay [4], -12.4%; in assay [5] it was 3.9%; in assay [6], -6.45%.
As for `CSc1nc2c(c(=O)n(C)c(=O)n2C)n1C`, the growth inhibition in assay [1] was 30.4%; in assay [2], -3.25%; in assay [3], -10.7%; in assay [4], 8.15%; in assay [5] it was 9.15%; in assay [6], 24.9%.
Consider `O=C(O)CCC(=O)Oc1ccccc1`, for which the growth inhibition in assay [1] is -17.6%; in assay [2], 11.2%; in assay [3], 13.2%; in assay [4], 31.6%; in assay [5] it was 9.6%; in assay [6] it was 44.5%.
In the case of `CC(=O)NC(C=O)C(O)C(O)C(O)CO` (configuration not stated), the growth inhibition in assay [1] is -29.4%; in assay [2], -24.8%; in assay [3], -11.1%; in assay [4], -16.2%; in assay [5], -7%; in assay [6] it was 2.25%.
`Cc1ccc(/C(O)=C/c2nc3c(nc2NC24CC5CC(CC(C5)C2)C4)c(=O)oc2ccccc23)cc1`: the growth inhibition in assay [1] is 5.65%; in assay [2], -0.65%; in assay [3], -6.7%; in assay [4], -3.7%; in assay [5], 6.1%; in assay [6] it was 1.85%.
Regarding `O=CC(NC(=O)N(CCF)N=O)C(O)C(O)C(O)CO` (configuration not stated), the growth inhibition in assay [1] was -15%; in assay [2], -4.05%; in assay [3], 2.5%; in assay [4] it was -15.6%; in assay [5], 1.3%; in assay [6], -44.4%.
